Most compounds without a hit are left out; they make up all but 3.5% or so of the library.
GDH-TPI inh: GDH-TPI coupling enzyme inhibitors, primary screen, artefact control for M. tuberculosis FBA inhibitor project, biochemical, absorbance, full deck; GDH-TPI coupled enzyme counterscreen, NADH absorbance; inhibition, % at 4.8 µM; 360,000 compounds, 1.2% hits; AID 588335, 2011; in the data active = inhibition above about 30%;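 note: 0% = DMSO wells and 100% = wells lacking the enzyme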
Mtb UGM inh: M. tuberculosis UGM enzyme inhibitors, primary screen, biochemical, fluorescence polarization, single point | purified UGM, fluorescence polarization probe displacement | inhibition, % at 10 µM | 320,000 compounds, 0.06% hits | UDP-galactopyranose mutase (Mycobacterium tuberculosis (strain ATCC 25618 / H37Rv)), … | AID 504406, 2011; in the data active = inhibition above about 10%, passing the limit was not always enough
Rv3671c inh: Rv3671c serine protease inhibitors, primary screen, biochemical, fluorescence polarization, M. tuberculosis H37Rv; inhibition, % at 5.96 µM; AID 2606, 2010; 320,000 compounds, 0.048% hits; P9WHR9; in the data active = inhibition above about 38%;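 note: extracellular domain of Rv3671c used as enzyme; 0% = enzyme with DMSO and 100% = no enzyme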
Mtb FBA inh: Mtb FBA enzyme inhibitors, primary screen, biochemical, fluorescence, strain H37Rv | Fructose-bisphosphate aldolase (Mycobacterium tuberculosis (strain ATCC 25618 / H37Rv)), … | purified M. tuberculosis FBA, fluorescence read-out | inhibition, % at 1 µM | 360,000 compounds, 2.3% hits; in the data active = inhibition above about 27%;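 note: 0% = vehicle and 100% = reference inhibitor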
Target sequence (P9WQA3 whole entry, looked up): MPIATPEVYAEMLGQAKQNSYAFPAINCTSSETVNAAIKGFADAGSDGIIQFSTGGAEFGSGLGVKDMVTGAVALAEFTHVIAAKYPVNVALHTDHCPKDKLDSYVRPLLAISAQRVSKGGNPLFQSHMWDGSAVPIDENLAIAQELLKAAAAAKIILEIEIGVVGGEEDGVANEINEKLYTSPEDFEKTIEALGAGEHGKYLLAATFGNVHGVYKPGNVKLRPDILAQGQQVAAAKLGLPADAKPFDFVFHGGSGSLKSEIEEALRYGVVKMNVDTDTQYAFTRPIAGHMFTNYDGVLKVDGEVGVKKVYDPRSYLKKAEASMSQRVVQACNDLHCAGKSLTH
Numbers without * were called inactive.

What do the screens show for `CCOC(=O)C1CCCN(C(=O)c2ccc(F)c(C)c2)CC1` (centres undefined)?
GDH-TPI inh: 4.0; Mtb FBA inh: -0.5

How did CNC(=O)C1CC(=O)N/C(=N/N=C(\C)c2cccs2)S1 (centres undefined) do in these assays?
GDH-TPI inh: 37.3*; Mtb UGM inh: -0.4; Rv3671c inh: 3.8; Mtb FBA inh: -5.0

What do the screens show for `O=C(Nc1cccc(C(F)(F)F)c1)c1cc2c(s1)-c1ccccc1OC2`?
GDH-TPI inh: 10.0; Mtb UGM inh: 1.3; Rv3671c inh: -12.6; Mtb FBA inh: 13.9

How did COc1ccc(CC(N)c2csc(Nc3nccc(C(F)(F)F)n3)n2)cc1 (centres undefined) do in these assays?
GDH-TPI inh: 2.7; Mtb FBA inh: -3.5

What do the screens show for `O=C(NCCS(=O)(=O)N1CCCCC1)c1ccc2c(c1)OCO2`?
GDH-TPI inh: -3.6; Mtb UGM inh: -1.4; Rv3671c inh: -3.2; Mtb FBA inh: 0.6

What do the screens show for `COCCCNC(=O)c1c(N)n(/N=C/c2cccs2)c2nc3ccccc3nc12`?
GDH-TPI inh: 0.0; Mtb UGM inh: -2.0; Rv3671c inh: -3.4; Mtb FBA inh: -0.6

What do the screens show for `COC(=O)N/N=C/c1ccc(-c2cccc(Cl)c2)o1`?
GDH-TPI inh: 30.8*; Mtb UGM inh: 2.9; Rv3671c inh: -11.4; Mtb FBA inh: -6.2

What do the screens show for `Cn1c(-c2ccccc2)cc2ccccc21`?
GDH-TPI inh: -5.7; Mtb UGM inh: 0.1; Rv3671c inh: 3.0; Mtb FBA inh: 9.4

What do the screens show for `Nc1nc(NCc2ccccc2)nc(NCc2ccccc2)c1[N+](=O)[O-]`?
GDH-TPI inh: 14.4; Mtb UGM inh: -2.1; Rv3671c inh: -6.8; Mtb FBA inh: 0.1

How did N=c1c(C(=O)NCC2CCCO2)cc2c(=O)n3ccccc3nc2n1C1CCCCC1 (centres undefined) do in these assays?
GDH-TPI inh: 0.7; Mtb UGM inh: 1.1; Rv3671c inh: -2.1; Mtb FBA inh: active

What do the screens show for `COC(=O)C1=C(C)NC2=C(C(=O)CCC2)C1c1ccc(-c2ccsc2C(=O)OC)o1` (centres undefined)?
GDH-TPI inh: 49.7*; Mtb UGM inh: -4.0; Rv3671c inh: 2.0; Mtb FBA inh: 1.9

How did c1csc(-c2ccnc3ncnn23)c1 do in these assays?
GDH-TPI inh: 24.0; Mtb UGM inh: -0.8; Rv3671c inh: 5.1; Mtb FBA inh: 160.2*

What do the screens show for `CC(C)(C)NC(=O)c1cc2c(ccc3ccccc32)oc1=O`?
GDH-TPI inh: 4.9; Mtb UGM inh: 1.6; Rv3671c inh: 5.4; Mtb FBA inh: 79.6*

What do the screens show for `CCOC(=O)c1c(C)[nH]c(C)c1S(=O)(=O)NCCc1ccco1`?
GDH-TPI inh: -0.9; Mtb UGM inh: -1.1; Rv3671c inh: -0.9; Mtb FBA inh: 0.5

Results for CCN(CC)c1ccc2cc(C(=O)c3cccs3)c(=O)oc2c1 ?
Mtb FBA inh: -34.7

What do the screens show for `Cn1cccc1/C=N/NC(=O)c1ccco1`?
GDH-TPI inh: 34.3*; Mtb UGM inh: 1.0; Rv3671c inh: 5.1; Mtb FBA inh: 3.4

What do the screens show for `CCOC(=O)c1cc2c(=O)n3ccccc3nc2n(Cc2ccco2)c1=NC(=O)c1ccccc1OCC`?
GDH-TPI inh: 9.9; Mtb UGM inh: 3.0; Rv3671c inh: 4.0; Mtb FBA inh: 172.6*

What do the screens show for `O=C(N/N=C/c1ccco1)c1ccccn1`?
GDH-TPI inh: 35.0*; Mtb UGM inh: 2.1; Rv3671c inh: -4.5; Mtb FBA inh: 0.8

How did COc1ccc(/C(C)=N/N=C2/NC(=O)CC(C(=O)O)S2)cc1F (centres undefined) do in these assays?
GDH-TPI inh: 51.9*; Mtb UGM inh: 3.2; Rv3671c inh: 6.1; Mtb FBA inh: -5.0

How did O=C(O)c1ccc(Cl)cc1NC(=O)C1CCN(S(=O)(=O)c2cccs2)CC1 do in these assays?
GDH-TPI inh: 3.5; Mtb FBA inh: 5.2

Results for O=C(NCCO)c1ccc(-c2cnc3cccnn23)cc1 ?
GDH-TPI inh: 10.6; Mtb FBA inh: active

How did Cc1cccc(-n2c(O)c(/C=N/NC(=O)c3ccccc3Cl)c3ccccc3c2=O)n1 do in these assays?
GDH-TPI inh: 34.6*; Mtb UGM inh: 0.4; Rv3671c inh: 9.9; Mtb FBA inh: 26.6

Results for CC(C)Cc1nnc(NC(=O)C2CCCN(C(=O)c3ccc(Cl)cc3)C2)s1 (centres undefined) ?
GDH-TPI inh: -0.9; Mtb FBA inh: -0.1

What do the screens show for `CCN(CC)c1ccc(N=Cc2c(O)n(Cc3ccco3)c(=O)[nH]c2=O)cc1`?
GDH-TPI inh: 18.1; Mtb UGM inh: 2.2; Rv3671c inh: -17.1; Mtb FBA inh: -7.3

What do the screens show for `COc1cccc(/C=N/NC(=O)c2cc3c(OC)c(OC)ccc3[nH]2)c1OC`?
GDH-TPI inh: 33.0*; Mtb FBA inh: -3.1

What do the screens show for `O=C(N/N=C/c1ccco1)/C(=C/c1cccc([N+](=O)[O-])c1)NC(=O)c1ccccc1`?
GDH-TPI inh: 28.5; Mtb UGM inh: 1.6; Rv3671c inh: -5.9; Mtb FBA inh: -3.6

How did N#Cc1nc(-c2ccc(F)cc2)oc1NCc1cccc2c1OCO2 do in these assays?
GDH-TPI inh: 4.3; Mtb UGM inh: -1.3; Rv3671c inh: 4.2; Mtb FBA inh: 12.2

Results for Cc1ccc(/C(O)=C2/C(=O)C(=O)N(CCN3CCOCC3)C2c2cccnc2)cc1 (centres undefined) ?
GDH-TPI inh: 33.0*; Mtb UGM inh: -3.9; Rv3671c inh: -8.3; Mtb FBA inh: -1.4

How did COc1ccc(-c2nc(C#N)c(NC(C)C)o2)cc1 do in these assays?
GDH-TPI inh: 5.7; Mtb UGM inh: 0.8; Rv3671c inh: 4.1; Mtb FBA inh: 190.2*

How did C[n+]1ccccc1/C=C/c1ccc([N+](=O)[O-])cc1 do in these assays?
GDH-TPI inh: 34.6*; Mtb UGM inh: 0.4; Rv3671c inh: -1.6; Mtb FBA inh: -0.8

What do the screens show for `COc1ccc(C=NNc2nc3c([nH]2)c(=O)n(C)c(=O)n3C)cc1`?
GDH-TPI inh: 34.4*; Mtb FBA inh: -1.4

What do the screens show for `N=c1c(S(=O)(=O)c2ccc(Br)cc2)cc2c(=O)n3ccccc3nc2n1Cc1ccco1`?
GDH-TPI inh: 14.8; Mtb UGM inh: 2.3; Rv3671c inh: -7.0; Mtb FBA inh: 130.6*

Results for COc1ccc(Nc2oc(-c3ccccc3F)nc2C#N)cc1 ?
GDH-TPI inh: 22.0; Mtb UGM inh: -1.4; Rv3671c inh: 4.7; Mtb FBA inh: 1.7

How did Cc1ccccc1-n1nc(C)c(N=O)c1N do in these assays?
GDH-TPI inh: 5.1; Mtb UGM inh: -3.3; Rv3671c inh: 0.2; Mtb FBA inh: 113.5*

How did CCC1=NN2C(=N)/C(=C\c3cccn3-c3ccc(C)cc3C)C(=O)N=C2S1 do in these assays?
GDH-TPI inh: 26.5; Mtb UGM inh: -0.4; Rv3671c inh: 2.1; Mtb FBA inh: -3.5

What do the screens show for `COCCNC(=O)C(OC(=O)c1ccco1)c1ccccc1F` (centres undefined)?
GDH-TPI inh: 7.4; Mtb UGM inh: -0.4; Rv3671c inh: 0.0; Mtb FBA inh: -1.4

Source: PubChem (several laboratories)
